Data on 15 compounds can be found in PubChem BioAssay.

For part of these data: Potency and affinity values are given separately. Active and inactive are the calls of the source. Unless noted, the rule behind the calls is not given here.

Experiment [1] deals with Cell division control protein 42 homolog (Homo sapiens) (UniProt P60953). Nature of the experiment: activated mutant Cdc42 GTP-binding inhibitors, dose response, biochemical, multiplex bead flow cytometry, Bodipy-FL-GTP (AID 1333;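 active = fitted half-maximal concentration within the tested dose range, moderate curve steepness, a statistically real signal drop, and little compound fluorescence or tag-binding interference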). On the technique in general: In flow cytometry, cells or beads pass a laser one at a time.
For experiment [2] the target is unchanged. The experiment in a line: wildtype Cdc42 GTP-binding inhibitors, dose response, biochemical, multiplex bead flow cytometry, Bodipy-FL-GTP (AID 1334;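 active = fitted half-maximal concentration within the tested range, moderate curve steepness, significant signal drop, and little compound fluorescence or bead-linkage interference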). The following applies: bead-based flow cytometry, Bodipy-FL-GTP binding to GST-Cdc42; at 100 µM (top of the series) unless noted.
Experiment [3] has as its target GTPase HRas (Homo sapiens) (UniProt P01112). Nature of the experiment: inhibitors of GTP binding to wildtype Ras, dose response, biochemical, multiplex bead flow cytometry (AID 1335;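 active = fitted half-maximal concentration within 10 nM to 100 µM, steepness 0.5 to 2, significant signal drop, low assay interference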). The following applies: bead-based flow cytometry, Bodipy-GTP binding to GST-Ras; at 100 µM (top of the series) unless noted.
Experiment [4] relates to Ras-related protein Rab-7a (dog), GTP binding. Nature of the experiment: Rab7 GTP binding inhibitors, potency, dose response, biochemical, wildtype, multiplex bead flow cytometry (AID 1336).
Experiment [5] concerns the target Ras-related C3 botulinum toxin substrate 1 (Homo sapiens) (UniProt P63000). The experiment in a line: wildtype Rac1 GTP binding inhibitors, dose response, biochemical, multiplex bead flow cytometry (AID 1340;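 active = dose curve with midpoint inside tested range, moderate steepness, plateau gap beyond fit error, low compound glow and bead-link interference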). The note with it: GST-Rac1 beads, Bodipy-FL-GTP binding; at 100 µM (top of the series) unless noted.
The target of experiment [6] is GTPase HRas (Homo sapiens) (UniProt P01112). The experiment in a line: activated Ras mutant GTP binding inhibitors, dose response, biochemical, multiplex bead flow cytometry (AID 1341;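 active = dose-response curve with midpoint inside the tested range, moderate steepness, significant amplitude and little compound fluorescence or bead-attachment interference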;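 note: GST-tagged constitutively activated Ras mutant immobilized on beads and multiplexed with other GTPases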).
Chain of GTPase HRas (Homo sapiens) (P01112 whole entry, looked up): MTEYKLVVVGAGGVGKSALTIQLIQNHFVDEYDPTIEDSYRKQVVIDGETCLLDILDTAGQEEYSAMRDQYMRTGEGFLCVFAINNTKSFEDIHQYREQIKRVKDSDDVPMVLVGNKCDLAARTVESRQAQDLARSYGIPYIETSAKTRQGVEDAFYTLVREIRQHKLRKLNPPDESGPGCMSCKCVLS

Chain of Cell division control protein 42 homolog (Homo sapiens) (P60953 whole entry, looked up): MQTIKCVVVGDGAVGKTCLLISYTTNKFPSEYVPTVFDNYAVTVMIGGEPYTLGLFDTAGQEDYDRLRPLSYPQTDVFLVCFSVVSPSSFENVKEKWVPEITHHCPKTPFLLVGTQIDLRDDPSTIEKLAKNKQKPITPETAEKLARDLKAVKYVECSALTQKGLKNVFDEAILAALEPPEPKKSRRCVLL

With `COc1cccc(/C=C/C(=O)Nc2ccccc2N2CCOCC2)c1`, the call in experiment [1], in experiment [4] and in experiment [6] was inactive. This compound returned a fluorescence, percent of control (lower = inhibition) in experiment [2] of 33.2%. This compound also returned a GTP binding, percent of control in experiment [3] of 83.5%. In experiment [5], this compound gave a GTP binding signal, raw median fluorescence (lower = inhibition) (MCF (arbitrary fluorescence units)) of 243.

In the case of `COc1ccc(/C=C2/N=C(SCC(=O)Nc3cc(C)on3)N(c3ccccc3)C2=O)cc1`, the compound was called inactive in experiment [1], in experiment [4] and in experiment [6]. In addition, the fluorescence, percent of control (lower = inhibition) in experiment [2] worked out at 41.3%. In addition, the GTP binding, percent of control in experiment [3] worked out at 54.1%. In experiment [5], this compound came in with a GTP binding signal, raw median fluorescence (lower = inhibition) (MCF (arbitrary fluorescence units)) of 177.

Turning to `CCCOC(=O)c1c(NC(=O)CCC(=O)O)sc2c1CCCCC2`, the call in experiment [1], in experiment [4] and in experiment [6] was inactive. In experiment [2], this compound gave a fluorescence, percent of control (lower = inhibition) of 32.9%. This compound registered a GTP binding, percent of control in experiment [3] of 79%. In experiment [5], this compound came in with a GTP binding signal, raw median fluorescence (lower = inhibition) (MCF (arbitrary fluorescence units)) of 282.

In the case of `O=C(O)c1nnn(Cc2ccccc2)c1C(=O)O`, the compound was classed as inactive in experiment [1], in experiment [4] and in experiment [6]. The same compound yielded a fluorescence, percent of control (lower = inhibition) in experiment [2] of 60.5%. This compound displayed a GTP binding, percent of control in experiment [3] of 82.2%. In experiment [5], the GTP binding signal, raw median fluorescence (lower = inhibition) (MCF (arbitrary fluorescence units)) turned out to be 33.

With `Cc1cc(OCCn2cc(C(=O)O)c3ccccc32)ccc1Cl`, the call in experiment [1], in experiment [4] and in experiment [6] was inactive. For the same compound, the fluorescence, percent of control (lower = inhibition) in experiment [2] was 58.3%. In experiment [3], this compound came in with a GTP binding, percent of control of 84.4%. In experiment [5], this compound showed a GTP binding signal, raw median fluorescence (lower = inhibition) (MCF (arbitrary fluorescence units)) of 28.3.

Turning to `CCC(C)(C)NC(=O)c1ccc2c(c1)N(CC(=O)OC)C(=O)C(C)(C)O2`, the compound was called inactive in experiment [1], in experiment [4] and in experiment [6]. In addition, the fluorescence, percent of control (lower = inhibition) in experiment [2] came to 34.2%. Moreover, the GTP binding, percent of control in experiment [3] came to 82.4%. Further, the GTP binding signal, raw median fluorescence (lower = inhibition) (MCF (arbitrary fluorescence units)) in experiment [5] stood at 253.

`Cc1ccc(Nc2nc(-c3c(C)nc4ncccn34)cs2)cc1`: the compound was classed as inactive in experiment [1], in experiment [4] and in experiment [6]. Also, the fluorescence, percent of control (lower = inhibition) in experiment [2] turned out to be 29.8%. The compound also gave a GTP binding, percent of control in experiment [3] of 43.7%. Besides, the GTP binding signal, raw median fluorescence (lower = inhibition) (MCF (arbitrary fluorescence units)) in experiment [5] is 103.

Turning to `COc1ccc(CNc2nc3c(c(=O)n(Cc4ccc(Br)cc4)c(=O)n3C)n2C)cc1`, the compound was called inactive in experiment [1], in experiment [4] and in experiment [6]. In experiment [2], the fluorescence, percent of control (lower = inhibition) was 32%. Moreover, in experiment [3], the GTP binding, percent of control came to 83.8%. In addition, the GTP binding signal, raw median fluorescence (lower = inhibition) (MCF (arbitrary fluorescence units)) in experiment [5] is 222.

As for `Clc1ccc(Cn2ncc3c(N4CCOCC4)ncnc32)cc1`, the compound was classed as inactive in experiment [1], in experiment [4] and in experiment [6]. The compound further gave a fluorescence, percent of control (lower = inhibition) in experiment [2] of 50.5%. The GTP binding, percent of control in experiment [3] stood at 66.4%. This compound displayed a GTP binding signal, raw median fluorescence (lower = inhibition) (MCF (arbitrary fluorescence units)) in experiment [5] of 209.

Take `O=C(Nc1ccccc1F)c1ccccc1-c1ccccc1`: the call in experiment [1], in experiment [4] and in experiment [6] was inactive. In experiment [2], this compound yielded a fluorescence, percent of control (lower = inhibition) of 47.5%. In experiment [3], this compound returned a GTP binding, percent of control of 60.2%. In addition, the GTP binding signal, raw median fluorescence (lower = inhibition) (MCF (arbitrary fluorescence units)) in experiment [5] was found to be 203.

`COc1cc(C(=O)OCC(=O)Nc2ccc3c(c2)OC(F)(F)O3)ccc1OCc1c(C)noc1C`: the call in experiment [1], in experiment [4] and in experiment [6] was inactive. For the same compound, in experiment [2], the fluorescence, percent of control (lower = inhibition) was 52.4%. Also, the GTP binding, percent of control in experiment [3] was determined as 53.9%. The same compound came in with a GTP binding signal, raw median fluorescence (lower = inhibition) (MCF (arbitrary fluorescence units)) in experiment [5] of 186.

As to `CCCCn1c(SCC(=O)c2ccccc2)nc2c1c(=O)[nH]c(=O)n2C`, the outcome in experiment [1], in experiment [4] and in experiment [6] was inactive. In addition, the fluorescence, percent of control (lower = inhibition) in experiment [2] worked out at 48.7%. The compound also registered a GTP binding, percent of control in experiment [3] of 61.3%. Also, the GTP binding signal, raw median fluorescence (lower = inhibition) (MCF (arbitrary fluorescence units)) in experiment [5] was 197.

Regarding `CCOc1ccc2ccccc2c1/C=N/n1cncn1`, the compound was called inactive in experiment [1], in experiment [4] and in experiment [6]. The compound also came in with a fluorescence, percent of control (lower = inhibition) in experiment [2] of 86.7%. For the same compound, in experiment [3], the GTP binding, percent of control turned out to be 156%. The compound also yielded a GTP binding signal, raw median fluorescence (lower = inhibition) (MCF (arbitrary fluorescence units)) in experiment [5] of 179.

For the compound `COc1cccc(CNCc2sc(C(=O)O)cc2C)c1OC`, the call in experiment [1], in experiment [4] and in experiment [6] was inactive. The fluorescence, percent of control (lower = inhibition) in experiment [2] worked out at 61.7%. The compound further gave a GTP binding, percent of control in experiment [3] of 80.7%. In experiment [5], this compound displayed a GTP binding signal, raw median fluorescence (lower = inhibition) (MCF (arbitrary fluorescence units)) of 35.

In the case of `CCOC(=O)c1cc(C(=O)OCC)c(=O)[nH]c1N1CCCC1`, the outcome in experiment [1], in experiment [4] and in experiment [6] was inactive. The compound also returned a fluorescence, percent of control (lower = inhibition) in experiment [2] of 31.6%. The GTP binding, percent of control in experiment [3] was found to be 72.4%. Moreover, the GTP binding signal, raw median fluorescence (lower = inhibition) (MCF (arbitrary fluorescence units)) in experiment [5] was found to be 262.
